Molecules are shown by their SMILES. The panel holds about 83,000 compounds, 20% with a hit somewhere; the sample as a whole holds those more often.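 For each line, cells grew in 96-well plates with the test compound present at a single concentration for 48 hours.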 Unmarked numbers belong to inactive results. The source made the active and inactive calls. The calls were made as follows: active = growth percent below 10; inactive = the rest.

In one experiment the test system is HCT-15 colon. Description: NCI-60 one-dose screen, 48 h (100 = growth as untreated, 0 = no growth, -100 = all killed). The following applies: 10 µM unless noted.
For the compound `CC(C)c1ccc(NCc2cn(-c3ccc(C(=O)O)cc3)nc2-c2cc(C(F)(F)F)cc(C(F)(F)F)c2)cc1`, the growth was 73.7%.

`C[C@@H]1C[C@H]2C(=O)O[C@@H](C)C(NC(=O)[C@H](Cc3cc(F)cc(F)c3)NC(=O)Nc3ccc(Cl)cc3F)C(=O)N3CCC[C@H]3C(=O)N3CCCC[C@H]3C(=O)N[C@@H](CO)C(=O)N2C1` (stereo partly drawn): the growth is 13.2%.

For the compound `CC(=O)O[C@@H]1C(=O)N(c2cnccn2)[C@H]1c1ccccc1[N+](=O)[O-]`, the growth is 15.9%.

For `C=C1CC[C@@H]2[C@]3(C)COC(c4ccccc4)O[C@@H]3CC[C@@]2(C)[C@@H]1C/C=C1/C(=O)OC[C@H]1O` (stereo partly drawn), the growth is 65.5%.

Regarding `Nc1nc(-c2cccc([N+](=O)[O-])c2)c(N=Nc2cccc([N+](=O)[O-])c2)s1`, the growth is 62%.

For the compound `Nc1cc(F)ccc1NC(=O)c1ccc(NC(=O)C/C=C/c2cccnc2)cc1`, the growth is 29.5%.

As to `CCc1nn2c(C)cc(C)nc2c1Cc1ccc(/C=C/CN2CCN(CCOCCOCCN3CCN(C/C=C/c4ccc(Cc5c(CC)nn6c(C)cc(C)nc56)cc4)CC3)CC2)cc1`, the growth was -81.1% (active).

As for `COc1ccc(NC(=O)CSc2nnc(-c3ccc4nc(-c5ccccc5)[nH]c4c3)o2)cc1`, the growth is 92.2%.

`COc1ccc(N2C(=O)c3cc(Cl)ccc3NC2SCc2ccccc2)cc1` (stereo not drawn): the growth is 82%.

Take `O=C(CSc1nc2ccccc2c(=O)n1-c1ccccc1)Nc1ccc(-c2nc3ccc([N+](=O)[O-])cc3[nH]2)cc1`: the growth was 61.3%.

`O=C(NCCn1ccnc1)c1ccc(-c2nc3ccc4[nH]ncc4c3c3c2CCCC3)cc1`: the growth was 97.5%.

With `CCCC(=O)NC(c1cccnc1)c1cc(C(C)(C)C)c2cccnc2c1O` (stereo not drawn), the growth was 35.4%.

On to `NC(N)=Nc1ccc(Oc2cccc(Nc3ccc(Cl)cc3)c2)cn1`, for which the growth was -48.7% (active).

As to `O=C(CN1CCN(c2cc(=O)[nH]c3ccc(F)cc23)CC1)Nc1ccc(Cl)cc1`, the growth is 79.3%.

As for `C=C(C=O)[C@@H]1CC[C@]2(C)[C@H](C(=O)C=C3[C@H]4C[C@](C)(C(=O)OC)CC[C@]4(C)CC[C@]32C)[C@@]1(C)CCC#N`, the growth is -45.3% (active).

The next experiment has as its system HT29 colon. Described as above. The following applies: 10 µM unless noted.
With `Cc1ccc(NC(=O)c2ccc(CN3CCN(C)CC3)cc2)cc1Oc1ccc(-c2[nH]nc3ncnc(N)c23)cc1`, the growth was 12.6%.

As to `CCCn1cnc2c(c1=N)C(c1ccc(Cl)cc1)c1sc3c(C)cccc3c1O2` (stereo not drawn), the growth is 5.11% (active).

As for `C=C(C=O)[C@@H]1CC[C@]2(C)[C@H](CC=C3[C@H]4[C@@H](C)[C@H](C)CC[C@]4(C(=O)OC)CC[C@]32C)[C@@]1(C)CCC#N`, the growth was -37.4% (active).

On to `NC(N)=Nc1ccc(Oc2cccc(NC(N)=Nc3ccc(I)cc3F)c2)cn1`, for which the growth is 31.8%.

Consider `Cc1occc1-c1nc2s/c(=C/c3ccc(-c4cc(C(F)(F)F)ccc4Cl)o3)c(=O)n2n1`, for which the growth was 106%.

Regarding `C[C@H]1c2[nH]c3ccccc3c2C[C@H]2C(=O)N(CCCCCCC(=O)NO)CC(=O)N21`, the growth was 86.8%.

As to `COc1ccc(-c2cc(-c3ccc(Cl)cc3)c(C#N)c(=O)n2Cc2ccc(C(=O)O)cc2)cc1`, the growth was 117%.

For `O=C1[C@H]2Cc3c([nH]c4ccccc34)[C@@H](c3ccc(Cl)cc3)N2C(=O)CN1C1CCN(Cc2ccccc2)CC1`, the growth is 27.1%.

As to `COc1cc(-c2nn(C(C)(C)C)cc2-c2ccnc(NCCCNS(=O)(=O)c3ccc(C)cc3)n2)ccc1Cl`, the growth was 78.3%.

For the compound `CCCCNNC(=O)c1ccc(-c2cccc(F)c2F)cc1`, the growth is 10.6%.

Regarding `CC1(C)CC[C@]2(C(=O)N3CCOCC3)CC[C@]3(C)C(=CC[C@@H]4[C@@]5(C)C/C(=C/c6ccccn6)C(=O)C(C)(C)[C@@H]5CC[C@]43C)[C@@H]2C1`, the growth is 56.3%.

As to `O=S(=O)(NCCNc1nccc(-n2cnc3ccccc32)n1)c1ccc(Br)cc1`, the growth was 97.2%.

In the case of `CC1(C)CC[C@]23CC[C@]4(C)[C@H](CC[C@@H]5[C@@]6(C)CCCN(CO)C(C)(C)[C@@H]6CC[C@]54C)[C@H]2[C@H]1OC3`, the growth is 21%.

As for `O=C1[C@H]2Cc3c([nH]c4ccccc34)[C@@H](c3ccc(Br)cc3)N2C(=O)CN1C1CCN(CC2CCCCC2)CC1`, the growth is -71.1% (active).

Take `COc1ccc([C@H]2c3[nH]c4ccccc4c3C[C@H]3C(=O)N(C4CCN(Cc5c(Cl)cccc5Cl)CC4)CC(=O)N23)c(OC)c1`: the growth was 103%.

Regarding `NS(=O)(=O)c1ccc(Nc2nc(Nc3ccccc3)nc3nnc(SCC(=O)NC4CCCCC4)n23)cc1`, the growth is 113%.

`O=C(NNc1nc2cc(F)ccc2n2c(CN3CCC(O)C3)ccc12)c1cnccn1` (stereo not drawn): the growth is 23.8%.

`CCN(CC)c1cn(-c2ccc(S(N)(=O)=O)cc2)nn1`: the growth is 97.9%.

Take `O=[N+]([O-])c1cc(/C=N/Nc2nc(N/N=C/c3ccc(Cl)c([N+](=O)[O-])c3)nc(N3CCCCC3)n2)ccc1Cl`: the growth was 7.43% (active).

With `CC(=O)Nc1cccc(Nc2nc(N[C@@H](C)c3ccccc3)c3ccccc3n2)c1`, the growth was 4.28% (active).

`COc1ccc(COc2ccc(/C=C3\C(=O)Nc4ccccc43)cc2OC)cc1`: the growth is 108%.

For the compound `CCNC(=O)Oc1ccc(/C(=C(/C)c2ccccc2)c2ccc(OCCN3CCCCCC3)cc2)cc1`, the growth is -14.2% (active).

Consider `COc1cc(/C=N/NC(=O)c2cn(C3CC3)c3c(OC)c(N4CC5CCCNC5C4)c(F)cc3c2=O)ccc1O` (stereo not drawn), for which the growth was -0.257% (active).

Regarding `CC(C)c1ccc(NCc2cn(-c3ccc(C(=O)O)cc3)nc2-c2cc(C(F)(F)F)cc(C(F)(F)F)c2)cc1`, the growth is 80.9%.

`C[C@@H]1C[C@H]2C(=O)O[C@@H](C)C(NC(=O)[C@H](Cc3cc(F)cc(F)c3)NC(=O)Nc3ccc(Cl)cc3F)C(=O)N3CCC[C@H]3C(=O)N3CCCC[C@H]3C(=O)N[C@@H](CO)C(=O)N2C1` (stereo partly drawn): the growth is 35.3%.

For `CC(=O)O[C@@H]1C(=O)N(c2cnccn2)[C@H]1c1ccccc1[N+](=O)[O-]`, the growth is 2.42% (active).

Take `C=C1CC[C@@H]2[C@]3(C)COC(c4ccccc4)O[C@@H]3CC[C@@]2(C)[C@@H]1C/C=C1/C(=O)OC[C@H]1O` (stereo partly drawn): the growth was 54.8%.

Regarding `Nc1nc(-c2cccc([N+](=O)[O-])c2)c(N=Nc2cccc([N+](=O)[O-])c2)s1`, the growth was 94.2%.

As to `Nc1cc(F)ccc1NC(=O)c1ccc(NC(=O)C/C=C/c2cccnc2)cc1`, the growth is 24.5%.

For the compound `CCc1nn2c(C)cc(C)nc2c1Cc1ccc(/C=C/CN2CCN(CCOCCOCCN3CCN(C/C=C/c4ccc(Cc5c(CC)nn6c(C)cc(C)nc56)cc4)CC3)CC2)cc1`, the growth was -35.8% (active).

Regarding `COc1ccc(NC(=O)CSc2nnc(-c3ccc4nc(-c5ccccc5)[nH]c4c3)o2)cc1`, the growth was 108%.

`COc1ccc(N2C(=O)c3cc(Cl)ccc3NC2SCc2ccccc2)cc1` (stereo not drawn): the growth was 84.1%.

Regarding `O=C(CSc1nc2ccccc2c(=O)n1-c1ccccc1)Nc1ccc(-c2nc3ccc([N+](=O)[O-])cc3[nH]2)cc1`, the growth was 79.3%.

On to `O=C(NCCn1ccnc1)c1ccc(-c2nc3ccc4[nH]ncc4c3c3c2CCCC3)cc1`, for which the growth is 88.4%.

As to `CCCC(=O)NC(c1cccnc1)c1cc(C(C)(C)C)c2cccnc2c1O` (stereo not drawn), the growth was 34%.

Take `NC(N)=Nc1ccc(Oc2cccc(Nc3ccc(Cl)cc3)c2)cn1`: the growth was 4.94% (active).

For the compound `O=C(CN1CCN(c2cc(=O)[nH]c3ccc(F)cc23)CC1)Nc1ccc(Cl)cc1`, the growth is 100%.

Consider `C=C(C=O)[C@@H]1CC[C@]2(C)[C@H](C(=O)C=C3[C@H]4C[C@](C)(C(=O)OC)CC[C@]4(C)CC[C@]32C)[C@@]1(C)CCC#N`, for which the growth is -5.25% (active).

These data come from PubChem BioAssay (NCI).
